# The whole screen tested about 87,000 compounds, of which about 540 (0.62%) were called active. No rule for the calls is given here. The entries come from a sample that favours actives as a whole. A call without a number means that no potency is given here. Potency and affinity values are given separately.
# Assay: MT1-MMP gene expression reporter suppression – cell-based, luciferase reporter, luminescence (AID 618);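 also: actives suppress MT1-MMP promoter-driven transcription so potencies describe inhibitors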
# Settings: MT1-MMP promoter luciferase reporter cells
row,Compound,outcome
1,COc1ccc(C2C(=O)N(C3CCCCC3)CC(=O)N2Cc2ccc3c(c2)OCO3)cc1 (configuration not stated),inactive
2,COC(=O)c1ccc(Oc2nc(C)cc(Oc3ccccc3)n2)cc1,inactive
3,Cc1cccc(N2CCN(C(=O)c3ccc(CS(=O)(=O)c4ccccc4C)o3)CC2C)c1 (configuration not stated),active
4,COc1ccc(CSc2nnc(C)n2N)cc1,inactive
5,COc1cc(C2=NOC(C(=O)NCc3cccs3)C2)cc(OC)c1OC (configuration not stated),inactive
6,O=C(Nc1ccc2c(c1)OCO2)N1CCN(S(=O)(=O)c2ccc(Cl)cc2)CC1,inactive
7,Cc1nc2nc(-c3cccs3)cn2nc1C,inactive
8,CS(=O)(=O)Nc1ccccc1C(=O)Nc1ccccc1Cl,inactive
9,COc1cc(C2C(C#N)=C(N)Oc3cc(O)ccc32)cc2c1OCO2 (configuration not stated),inactive
10,COc1ccc(NC(=O)/C(Cl)=C(/Cl)S(=O)Cc2ccccc2)cn1 (configuration not stated),active
11,CC(C)Cn1c(N)c(C(=O)COC(=O)c2cc(C(F)(F)F)nc3ccccc23)c(=O)n(C)c1=O,inactive
12,c1cnc(N2CC[N+]3(CCCC3)CC2)nc1,inactive
13,COc1ccc(-n2c(Cc3cccn3C)nnc2SCC(=O)Nc2cccc(NC(C)=O)c2)cc1,inactive
14,Cc1ccc2nc(-c3cccc(-c4nc5ccc(C)cc5o4)n3)oc2c1,inactive
15,CC1=CC(=O)C=C(C)C1=NOS(=O)(=O)c1ccccc1,active
16,COC(=O)CSc1nc2ccc(C)cc2[nH]1,inactive
17,Cc1cc(C(=O)Nc2ccc3c(c2)OCCO3)co1,inactive
18,CCN1CC=C2C(C#N)=C(N)C(C#N)(C#N)[C@H](c3ccoc3)[C@H]2C1,inactive
19,CCc1ccc2oc(-c3cc(N)ccc3O)nc2c1,active
20,CCOC(=O)COc1cccc2c(=O)n(CC(=O)NCc3ccc4c(c3)OCO4)ccc12,inactive
21,CCC1CCCCN1C(=O)CSc1nnc(-c2ccc3c(c2)OCCO3)o1 (configuration not stated),inactive
22,CCOC(=O)Cc1csc(NC(=O)c2cc3c(s2)CCCC3)n1,inactive
23,O=C(CN1CCN(c2ccccn2)CC1)N1c2ccccc2Sc2ccc(C(F)(F)F)cc21,inactive
24,O=C(Nc1ccncc1)c1ccc2c(c1)OCCO2,inactive

row,Compound,outcome
1,CCN1CCN(CCNC(=O)CS(=O)(=O)Cc2nc(-c3ccc(C)cc3)oc2C)CC1,inactive
2,COc1cccc(CC2CC(=O)N(CCc3ccc4c(c3)OCO4)C2=O)c1 (configuration not stated),inactive
3,O=S(=O)(Nc1ccccn1)c1ccc(C2CCCCC2)cc1,inactive
4,CCCCOc1ccccc1C1CC(=O)NC2=C1C(=O)CCC2 (configuration not stated),active
5,CC(Oc1ccc(C(=O)NCCc2ccccc2)cc1)C(=O)O (configuration not stated),inactive
6,O=C(c1ccccc1F)N1CCN(c2cccc(C(F)(F)F)c2)CC1,inactive
7,CCOc1ccc(-c2nnc3n2N=C(c2ccc(OC)cc2)CS3)cc1,inactive
8,Nc1ccc2nn(-c3cccc4ccccc34)nc2c1,inactive
9,COc1ccccc1N1CCN(c2ncnc3c2oc2ccccc23)CC1,inactive
10,O=C(N1CCCC1)N1CCN(c2ncnc3c(-c4ccc(Cl)cc4)nsc23)CC1,inactive
11,Cc1oc(-c2ccc3c(c2)OCCO3)cc1C(=O)NC(CCC(=O)O)C(=O)O (configuration not stated),inactive
12,O=C(O)c1ccc(COc2cccc(CO)c2)cc1,inactive
13,Cc1ccc(NC(=O)c2c(C)nc(Nc3nc4ccccc4o3)nc2C)cc1,inactive
14,Cc1ccc(-c2nc(=S)c3c(n2CC2CCCO2)CC(C)(C)OC3)cc1 (configuration not stated),inactive
15,Cc1ccsc1C(=O)N1CC(=O)Nc2ccccc21,inactive
16,COC(=O)c1sc(S(=O)(=O)N2CCCCC2)c(C(=O)OC)c1C,inactive
17,c1ccc(-c2nnc(-c3ccccn3)nn2)nc1,inactive
18,COCCn1c(-c2ccccc2F)n[nH]c1=S,inactive
19,Cc1ccc(-c2ccccc2NC(=O)CCl)o1,inactive
20,NC(=O)c1ccccc1-c1nc(-c2ccccc2)no1,inactive
21,COc1cc(NS(=O)(=O)c2ccc3c(c2)n(C)c(=O)n3C)cc(OC)c1,inactive
22,CC(=O)c1ccc(-c2nc3ccccc3n2C)o1,inactive
23,CC(C)(C)S(=O)(=O)c1ccc2nc3c(n2c1)CCCC3,inactive
24,NC1=NC2(CCC(c3ccccc3)CC2)n2c(nc3ccccc32)N1 (configuration not stated),inactive

row,Compound,outcome
1,Cc1ccccc1OCC(=O)Nn1c(COc2ccccc2)nc2ccccc2c1=O,inactive
2,Cc1ccc2c(c1)c1c3n2CCN(C(=O)Cn2c(-c4ccccc4)noc2=O)C3CCC1 (configuration not stated),inactive
3,COc1ccccc1CN1CCSCC1,inactive
4,Cc1ccnn1CC(=O)N/N=C/c1ccco1,inactive
5,CCOC(=O)C(NC(=O)CC(C)C)(Nc1cc(C)on1)C(F)(F)F (configuration not stated),inactive
6,COc1ccc(C(=O)N2CCN(c3cccc(Cl)c3)CC2)c(OC)c1,inactive
7,O=c1c2ccccc2nc2n1CCC2,inactive
8,O=C(O)CCC(=O)c1c[nH]c2ccccc12,inactive
9,COc1ccc(NS(=O)(=O)c2cc(C)ccc2C)cc1,inactive
10,COc1ccccc1NC(=O)COc1ccc(CO)cc1Cl,inactive
11,CCOC(=O)c1[nH]c(C)c(C(=O)N2CCc3ccccc32)c1C,active
12,CC(C)(C)C(=O)Nc1ccc(-c2cn3ccsc3n2)cc1,active
13,Cc1ccc(NC(=O)c2ccc(S(=O)(=O)N3CCCC3)cc2)cc1,inactive
14,COC(=O)c1ccccc1NC(=O)CSc1nnc(-c2ccc(C)cc2)o1,inactive
15,O=S(=O)(NCCSc1nc2ccccc2o1)c1ccccc1,inactive
16,O=C(C1CCCN(Cc2ccccc2)C1)N1CCCCC1 (configuration not stated),inactive
17,COc1ccccc1C(=O)Nc1ccc2c(c1)nc(CN1CCN(C(C)=O)CC1)n2C,inactive
18,Cc1cc(C(=O)CSc2nc3ccccc3[nH]2)c(C)n1C,inactive
19,CCOc1ccc(C2Oc3nc(SC)nnc3-c3ccccc3N2C(C)=O)cc1OC (configuration not stated),inactive
20,COc1ccc(CC(C(=O)Nc2cc(C)ccc2C)/C(N)=N/O)cc1 (configuration not stated),inactive
21,Cc1ccc(-c2nc(-c3cccnc3)no2)cc1,inactive
22,CCOC(=O)C1C(=O)NC(N2CCN(Cc3ccccc3)CC2)=NC1c1ccccc1 (configuration not stated),inactive
23,O=C(CNC(=O)c1ccco1)NCC(=O)OCc1cccc(Cl)c1,inactive
24,O=C(Nc1ccccc1C(=O)NCCCn1ccnc1)c1ccc(Cl)cc1Cl,inactive

row,Compound,outcome
1,C/C(=C\C(=O)c1cccnc1)Nc1ccc(C(=O)O)cc1,inactive
2,Cc1ncc(S(=O)(=O)c2ccc(Cl)cc2)c(-c2ccccc2)n1,inactive
3,Cc1ccc2cc(CN(CC3CCCO3)S(=O)(=O)c3c(C)ccc4nsnc34)c(=O)[nH]c2c1 (configuration not stated),inactive
4,O=C(C1CCCCC1)N(Cc1ccccc1)c1ccccn1,inactive
5,COc1cccc(N2CCN(c3ncnc4c3[nH]c3ccccc34)CC2C)c1 (configuration not stated),inactive
6,CC1(C)CC(=O)c2cc(C(=O)NC3CCSC3=O)c(=O)n(-c3ccccc3)c2C1 (configuration not stated),inactive
7,CCOC(=O)CNC(=O)c1sc2nc(C)cc(C)c2c1N,inactive
8,CCOC(=O)c1c(C)sc2c1N(C(C)=O)c1cc(Cl)ccc1S2,inactive
9,O=C(CSc1nnc(Cc2cccs2)n1Cc1ccco1)Nc1ccc(Cl)cc1Cl,inactive
10,COC(=O)C12CC3CC(C1)CC(n1cnc(Cl)n1)(C3)C2,inactive
11,Clc1ccc(-c2nnc(SCc3ccon3)o2)c(Cl)c1,active
12,CCOC(=O)N1CCN(C(=O)c2ccc3nc(N4CCC(C)CC4)sc3c2)CC1,inactive
13,CCc1ccc(NC(=O)c2noc3c2CCCCC3)cc1,inactive
14,Cc1ccc(C(=O)Nc2nc3ccccc3s2)s1,inactive
15,O=C(Nc1ccc(S(=O)(=O)N2CCOCC2)cc1)c1cccs1,inactive
16,c1ccc(Sc2ncnc3c2oc2ccccc23)cc1,inactive
17,CCCCc1ccc(-c2nc(N)n[nH]2)cc1,inactive
18,COc1ccc(-n2c(Cc3cc(=O)[nH]c(=O)[nH]3)nnc2SCC(=O)N2CCCC2)cc1,inactive
19,Cc1occc1-c1nc(-c2ccccn2)no1,inactive
20,Cc1ccc(C)c(Cn2nnc3c(=O)[nH]c(C4CCN(C(=O)c5cccs5)CC4)nc32)c1,inactive
21,CCOC(=O)c1c(C)c(C(=O)Nc2ccc3c(c2)OCO3)c(C)n1C,inactive
22,CCOC(=O)C1C2C=CC3(CN(CCc4ccccc4)C(=O)C13)O2 (configuration not stated),inactive
23,CCOc1cccc2cc(-c3cn4cc(C)ccc4n3)c(=O)oc12,active
24,CC(C)(C)C(=O)Nc1ccc2oc(-c3cc(F)c(F)cc3Cl)nc2c1,inactive

row,Compound,outcome
1,COc1cc(OC)cc(-n2nnnc2SCC(=O)N2CCCC2)c1,inactive
2,c1ccc(-c2nnc(-c3ccccn3)nc2NC2CCCCC2)cc1,active
3,c1ccc(-c2n[nH]c(-c3ccccn3)n2)cc1,inactive
4,Cc1cccc(CCNC(=O)C2CCC(=O)N2Cc2ccc(F)cc2)c1 (configuration not stated),inactive
5,Cc1ccc(C)c(NC(=O)CSc2nnc(-c3ccccc3)o2)c1,inactive
6,Cc1cc(C(F)(F)F)n2ncc(-c3ccc(F)cc3)c2n1,inactive
7,c1ccc(CN2CCN(c3nc4ccccc4c4ccccc34)CC2)cc1,inactive
8,CC(C)Cn1c(N)c(S(=O)(=O)c2cccs2)c2nc3ccccc3nc21,inactive
9,COC(=O)c1ccc(-c2nc3ccccc3o2)cc1,inactive
10,O=C(Nc1nc2ccc(Cl)cc2s1)c1ccco1,inactive
11,CC(C(=O)NC(=O)NC1CCCCC1)N1CCN(c2ccccn2)CC1 (configuration not stated),inactive
12,CCn1c(=O)cc(SCC(=O)N2CCCCC2)c2ccccc21,inactive
13,O=S(=O)(c1ccc(Oc2ccc(S(=O)(=O)N3CCOCC3)cc2)cc1)N1CCOCC1,inactive
14,COc1ccc(C(=O)/C=C/Nc2cccc(C)n2)cc1OC,inactive
15,Nc1ccc2oc(-c3cc(Br)ccc3Cl)nc2c1,inactive
16,COc1ccccc1NC(=O)CSc1nnc(-c2ccco2)o1,inactive
17,COc1ccc(C2C(C(C)=O)=C(O)C(=O)N2CCO)c(OC)c1 (configuration not stated),inactive
18,CCc1cccc(CC)c1NC(=O)CN1CC(C)SC1=NC1CCCCC1 (configuration not stated),inactive
19,COc1ccc(C(c2sc3nc(C)nn3c2O)N2CC(C)OC(C)C2)cc1OC (configuration not stated),inactive
20,COc1cc(C2CC(=O)c3c([nH]c(C(=O)OCCOC(C)C)c3C)C2)cc(OC)c1OC (configuration not stated),inactive
21,Cc1cc(/C=N/n2cnnc2)c(C)n1-c1ccc(OCc2ccc(Cl)cc2)cc1,inactive
